# Test results from PubChem BioAssay AID485364 (National Center for Advancing Translational Sciences (NCATS), 2010).
# Screen size: about 360,000 compounds; about 11,000 (3.1%) were called active. Not shown: some 4% with an inconclusive outcome. Calls follow the shape of the dose curve; as a rule, active = well fitted inhibition curve with a large enough effect; inconclusive = small, poorly fitted or top-dose-only effect; inactive = no such curve, though single readings can be large or run the other way. The full list was thinned out, with actives kept by preference.
# Target: Schistosoma mansoni thioredoxin glutathione reductase (TGR) (UniProt Q962Y6)
# Test: qHTS Assay for the Inhibitors of Schistosoma Mansoni Peroxiredoxins; also: nearly all actives have a fitted effect of over 60% in size
# Settings: purified TGR, DTNB reduction, TNB absorbance 405 nm; series mostly up to 114 µM; activity change, negative = inhibition: at the top concentration
# From the text: Schistosomiasis is a major neglected tropical disease that currently affects over 200 million. It is caused by different species of flatworms, such as Schistosoma mansoni. Over the last century, drugs to treat the disease have evolved from potassium antimonyl tartrate, artemisinin, oxamniquine, to praziquantel, with praziquantel remaining the universally-used single drug of choice over the past three decades. However, transmission rates have changed little with praziquantel, and there is evidence for the development of drug resistant parasites. Because there is currently no suitable alternative therapy available, there is an urgent need to identify new targets and drugs for schistosomiasis treatment. Thioredoxin glutathione reductase (TGR), one uniquely positioned S. mansoni enzyme, has been identified as a major component of the worms' distinct and compressed antioxidant "firewall". TGR is a multifunctional enzyme that catalyzes the interconversion between reduced and oxidized forms of both glutathione (GSH) and thioredoxins, thus making it an attractive new antiparasitic target. Recently, a quantitative high-throughput screen of the NIH Molecular Libraries Small Molecule Repository (MLSMR, ~71K at the time of the screen in 2007) was performed using an assay that targeted both TGR and peroxiredoxin2 (Prx2, an H2O2-reducing enzymatic component of the S. mansoni redox "firewall") by following the decrease of NADPH fluorescence. […] Additional mechanistic link between exogenous NO donation and parasitic injury for the oxadiazole-2-oxide class of compounds was also expanded and better defined. Although the screen addressed both TGR and Prx2, the assay required post-screen target deconvolution for further characterization of the actives. In addition, the fluorescence assay was also subject to fluorescence interference from compound library members. We have developed a 1536-well-based kinetic HTS assay to address TGR alone. The assay followed the reduction of 5, 5'-dithiobis (2-nitrobenzoic acid) (DTNB) (Ellman's reagent) by NADPH and measured the increase in absorbance at 412 nm of the reaction product, TNB. […] This assay format can be used to screen the current MLSMR collection (with >300K compounds available) to find novel TGR inhibitors. Furoxan is a good choice to serve as a positive control in the primary HTS assay.
# Three microliters of reagents (100 uM NADPH and 20 nM TGR or 100 uM NADPH as no-enzyme control) were dispensed into 1,536-well black clear-bottomed plates. Compounds (23 nL) were transferred via Kalypsys pin tool equipped with 1536-pin array (10 nL slotted pins, V&P Scientific, San Diego, CA). The plates were then be incubated for 15 min at room temperature, and 1 uL aliquot of 500 uM NADPH were added, immediately followed by a 1 uL aliquot of 15 mM DTNB to start the reaction. The plate was transferred to a ViewLux high-throughput CCD imager (Perkin-Elmer, Wellesley, MA) where kinetic measurements of the TNB absorbance were acquired using a 405 excitation filter. Throughout the screen, reagent bottles and all liquid lines were made light-tight to minimize reagent degradation. All screening operations were performed on a fully integrated robotic system (Kalypsys, San Diego, CA) containing one RX-130 and two RX-90 anthropomorphic robotic arms (Staubli, Duncan, SC). Library plates were screened starting from the lowest and proceeding to the highest concentration, and a "double-dipping" step of the highest concentration was required to access higher concentrations of compounds. Vehicle-only plates, with DMSO being pin-transferred to the entire column 5-48 compound area, were inserted uniformly at the beginning and the end of each library in order to monitor for and record any shifts in the background, which can be affected by reagent dispensers or loss in enzyme activity overtime. […]
# % is scaled to controls: 0 for no effect and ±100 for the full control effect; potency is read from the fitted curve at half-maximal effect.
Compound,"activity change, negative = inhibition",Potency
CCC(=NCc1ccco1)c1c(O)n(Cc2ccccc2)c(=O)[nH]c1=O,–,28.2 µM (active)
COCCCN1C(=O)C(=O)/C(=C(/O)c2ccc(S(=O)(=O)N3CCOCC3)cc2)C1c1ccc(F)cc1 (centres undefined),5.3% (inactive),–
CN(C)CCOC(=O)C(c1ccccc1)C1(O)CCCC1 (centres undefined),8.38% (inactive),–
CCOc1ccc2[nH]c(=O)c(CN(Cc3nnnn3Cc3ccccc3)CC3CCCO3)cc2c1 (centres undefined),-4.32% (inactive),–
COc1ccccc1C(=O)Nn1cnnc1,-0.277% (inactive),–
Cc1nc(-c2ccc(Cl)cc2)sc1C(=O)CBr,–,39.8 µM (active)
Cc1cccc(Nc2cc(C)nc(-n3nc(C)cc3C)n2)c1,2.04% (inactive),–
COc1ccccc1C(=O)NCCn1cc(SCc2ccccc2Cl)c2ccccc21,15.5% (inactive),–
CC(C(=O)NC1CCCC1)N1CCN(S(=O)(=O)c2ccccc2Cl)CC1 (centres undefined),–,35.5 µM (active)
Cc1ccc(Cl)cc1N1CCN(C(=O)C2CCC(CNS(=O)(=O)c3cccs3)CC2)CC1 (centres undefined),0.707% (inactive),–
Cc1ccc(-c2csc(NC3OC(=O)c4ccccc43)n2)cc1 (centres undefined),–,28.2 µM (active)
N#Cc1c(N)n(CCOC(=O)c2ccc(Cl)cc2)c2nc3ccccc3nc12,3.75% (inactive),–
Cn1c2ccc(F)cc2c2nnc(NN)nc21,–,50.1 µM (active)
O=C(CCCCn1c(=O)[nH]c2ccccc2c1=O)NCc1ccc2c(c1)OCO2,–,2.51 µM (active)
CSc1sc(C(=O)NC(=O)NCc2cccnc2)c(C)c1-c1ccon1,-0.382% (inactive),–
CCc1ccccc1NC(=O)N1CCC2(CC1)Oc1ccccc1C(=O)N2Cc1ccccc1F,5.66% (inactive),–
C=CCn1c(SCC(=O)NCCCO)nc2sc3c(c2c1=O)CCC3,-6.99% (inactive),–
CCCn1ccc2c(OCC(=O)NCc3ccc(F)cc3)cccc2c1=O,10.9% (inactive),–
Cc1ccc(CNC(=O)C2CCCN2S(=O)(=O)c2ccc3c(c2)C(C)(C)C(=O)N3C)cc1 (centres undefined),1.2% (inactive),–
CC(C)Cn1c(=O)c2ccccc2n2c(CCC(=O)N3CCN(c4cccc(Cl)c4)CC3)nnc12,6.71% (inactive),–
O=C(COc1ccc(Cl)cc1)Nc1ccc2c(c1)OCO2,0.171% (inactive),–
CCOC(=O)c1c(-c2ccc(-c3ccccc3)cc2)csc1NC(=O)CCC(=O)O,1.62% (inactive),–
COc1ccc(C(C)=O)cc1COC(=O)Cn1cnc2ccccc2c1=O,–,39.8 µM (active)
CCCC(=O)Nc1ccc(NC(=O)c2sc3ccccc3c2Cl)cc1,-17.3% (inactive),–
COc1ccc(N2CCN(C(=O)CSCc3nc(-c4ccccc4Cl)oc3C)CC2)cc1,-8.12% (inactive),–

Compound,"activity change, negative = inhibition",Potency
CC(C)c1ccc(NC(=O)Cn2c3ncccc3c(=O)n2-c2ccccc2)cc1,-12% (inactive),–
CCc1ccc2oc(-c3ccc(N)cc3)nc2c1,5.8% (inactive),–
c1ccc(C2c3[nH]c4ccccc4c3CCN2Cc2cccn2-c2cccnc2)nc1 (centres undefined),–,15.8 µM (active)
COc1ccc(-c2nc3sc(CCNC(=O)C(C)(C)C)c(C)n3n2)cc1,-1.4% (inactive),–
CCOc1cc(NC(=O)Nc2ccccc2)c(OCC)cc1NC(=O)CC,-0.833% (inactive),–
O=C(Nc1cc(C(F)(F)F)ccc1Cl)c1cc2nc(-c3ccc4c(c3)OCO4)cc(C(F)(F)F)n2n1,10% (inactive),–
Cc1ccc(-c2nnc(Nc3ccc(OCC(N)=O)cc3)c3ccccc23)cc1S(=O)(=O)NCC1CCCO1 (centres undefined),-2.06% (inactive),–
Cc1cccc(OCC(=O)N(Cc2ccc(C(C)C)cc2)Cc2ccco2)c1C,15% (inactive),–
Cc1ccc(N=C2NC(=O)/C(=C/C=C/c3ccco3)S2)cc1C,–,44.7 µM (active)
Cn1sc(=O)c2cc(S(=O)(=O)NC3CC3)ccc21,–,1.58 µM (active)
CCOc1ccccc1C(=O)Nc1ccc2c(c1)N(C)C(=O)c1ccccc1S2,-1.15% (inactive),–
O=C(c1cn2ccccc2n1)N1CCc2c([nH]c3ccccc23)C1c1ccccn1 (centres undefined),-15.2% (inactive),–
Cc1ccc(-c2c3c(=O)n(C)c(=O)n(C)c3cn2-n2cnnc2)cc1,–,39.8 µM (active)
CC(CCc1ccccc1)NC(=O)c1cnc(Cl)c(Cl)c1 (centres undefined),4.28% (inactive),–
CCn1cc(C(=O)NCc2ccc(C)cc2)c(=O)c2cc(S(=O)(=O)N3CCc4ccccc4C3)ccc21,12.2% (inactive),–
COc1cccc(C(=O)N(Cc2cccc(Cl)c2)Cc2ccco2)c1,8.76% (inactive),–
O=C(O)c1ccc2c(c1)N(Cc1ccc(F)cc1)C(=O)c1ccccc1S2=O (centres undefined),6% (inactive),–
COc1cccc2c1cc1c(=O)n(CC(=O)N3CCN(c4ccccc4)CC3)nc(C)n12,-4.71% (inactive),–
CCn1c2c(c(=O)n3ncc(C(=O)N4CCN(c5ccccc5)CC4)c13)CN(Cc1ccc(OC)cc1)CC2,-22.6% (inactive),–
O=c1[nH]c(CSc2ncc(-c3ccc(F)cc3)n2Cc2ccco2)nc2ccccc12,0% (inactive),–
CCCOc1ccc(CN(CCO)CCO)cc1C(=O)OC,-2.83% (inactive),–
COc1ccc(C(=O)c2oc3ccccc3c2NC(=O)COc2cccc(C)c2)cc1,0.199% (inactive),–
CC(C)CCN1CCN(C/C=C/c2ccco2)CC1CCO (centres undefined),–,25.1 µM (active)
COc1ccc(/C(C)=N/NC(=O)c2ccc3nc[nH]c3c2)cc1,-6.56% (inactive),–
